# Where “and” joins values, the source holds several entries; their conditions need not be identical. Equal entries are not always repeated. Where two headings read alike, the source gives them in different places.
# Legend:
# p38-alpha = system: T1, p38-alpha
# T1 construct: gene MAPK14
# p38-beta = system: T2, p38-beta
# T2 construct: gene MAPK11
# AAK1 = conditions: concentration: 1 μM, replicates: in singlicate, n = 1
# ABL1-nonphosphorylated = conditions: concentration: 1 μM, replicates: in singlicate, n = 1
# ABL1-phosphorylated = conditions: concentration: 1 μM, replicates: in singlicate, n = 1
# ABL2 = conditions: concentration: 1 μM, replicates: in singlicate, n = 1
# ACVR1B = conditions: concentration: 1 μM, replicates: in singlicate, n = 1
# ACVR1 = conditions: concentration: 1 μM, replicates: in singlicate; n = 1
# YSK4 = system: T3, YSK4
# T3 construct: gene MAP3K19
# 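For %Inh in this document: KINOMEscan kinase panel screen.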
# 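For Kd in this document: kd values determined as follow-up on hits from a single-replicate KINOMEscan panel screen.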
smiles,measurement,setting,value
COCCNC(=O)c1ccc(-c2cc(C(=O)NC3CC3)cc(F)c2C)cc1 [GW868318],Kd,p38-alpha,7.3 nM
same,Kd,p38-beta,88 nM
same,%Inh,AAK1,0%
same,%Inh,ABL1-nonphosphorylated,43%
same,%Inh,ABL1-phosphorylated,28%
same,%Inh,ABL2,12%
same,%Inh,ACVR1B,17%
same,%Inh,ACVR1,7%
CCc1nc(-c2cccc(C)c2)c(-c2ccnc(NCc3ccccc3)c2)s1,Kd,p38-alpha,150 nM
same,%Inh,AAK1,10%
same,%Inh,ABL1-nonphosphorylated,35%
same,%Inh,ABL1-phosphorylated,7%
same,%Inh,ABL2,21%
same,%Inh,ACVR1B,0%
same,%Inh,ACVR1,0%
Cc1c(Cn2c(C)nn3c(=O)cc(N4CCOC(C)C4)nc23)cccc1C(F)(F)F (stereo not shown) [GSK2344444],%Inh,AAK1,0%
same,%Inh,ABL1-nonphosphorylated,0%
same,%Inh,ABL1-phosphorylated,0%
same,%Inh,ABL2,11%
same,%Inh,ACVR1B,0%
same,%Inh,ACVR1,0%
O=C(Nc1cccc(-c2nn3ncccc3c2-c2ccnc(Nc3cccc(C(F)(F)F)c3)n2)c1)c1c(F)cccc1F [GSK299495],%Inh,AAK1,2%
same,%Inh,ABL1-nonphosphorylated,18%
same,%Inh,ABL1-phosphorylated,9%
same,%Inh,ABL2,35%
same,%Inh,ACVR1B,0%
same,%Inh,ACVR1,9%
CN1c2ccc(NCc3ccc(F)cc3)cc2-c2c(cnn2C)S1(=O)=O,%Inh,AAK1,0%
same,%Inh,ABL1-nonphosphorylated,21%
same,%Inh,ABL1-phosphorylated,9%
same,%Inh,ABL2,0%
same,%Inh,ACVR1B,0%
same,%Inh,ACVR1,0%
COc1cc(Nc2nccc(N3CCC(NC(=O)c4cccc(NC(C)=O)c4)C3)n2)cc(OC)c1OC (stereo not shown) [GSK1379754],%Inh,AAK1,76%
same,%Inh,ABL1-nonphosphorylated,0%
same,%Inh,ABL1-phosphorylated,0%
same,%Inh,ABL2,13%
same,%Inh,ACVR1B,0%
same,%Inh,ACVR1,63%
Cc1ccc(NC(=O)c2ccnc(N3CCN(C)CC3)c2)cc1-c1ccc(C(=O)NCC2CC2)cc1 [GW775604],%Inh,AAK1,0%
same,%Inh,ABL1-nonphosphorylated,45%
same,%Inh,ABL1-phosphorylated,0%
same,%Inh,ABL2,0%
same,%Inh,ACVR1B,0%
same,%Inh,ACVR1,0%
Nc1nc(-c2ccc3c(N)n[nH]c3c2)cc(N2CCCC2)n1 [GSK2227430],%Inh,AAK1,17%
same,%Inh,ABL1-nonphosphorylated,0%
same,%Inh,ABL1-phosphorylated,0%
same,%Inh,ABL2,0%
same,%Inh,ACVR1B,0%
same,%Inh,ACVR1,0%
Fc1ccc(-c2ncn(CCCN3CCOCC3)c2-c2ccccn2)cc1 [SB-211742],%Inh,AAK1,0%
same,%Inh,ABL1-nonphosphorylated,39%
same,%Inh,ABL1-phosphorylated,12%
same,%Inh,ABL2,7%
same,%Inh,ACVR1B,1%
same,%Inh,ACVR1,0%
N#Cc1c(N2CCOCC2)sc(-c2ccn[nH]2)c1-c1ccc(Cl)cc1,%Inh,AAK1,70%
same,%Inh,ABL1-nonphosphorylated,42%
same,%Inh,ABL1-phosphorylated,0%
same,%Inh,ABL2,9%
same,%Inh,ACVR1B,15%
same,%Inh,ACVR1,0%
COc1cc2ncn(-c3cc(OCc4sccc4Cl)c(C(N)=O)s3)c2cc1OC [GSK448459],%Inh,AAK1,42%
same,%Inh,ABL1-nonphosphorylated,0%
same,%Inh,ABL1-phosphorylated,3%
same,%Inh,ABL2,17%
same,%Inh,ACVR1B,0%
same,%Inh,ACVR1,18%
O=c1cc(N2CCOCC2)nc2n(Cc3cccc(C(F)(F)F)c3)ccn12 [GSK2297543],%Inh,AAK1,0%
same,%Inh,ABL1-nonphosphorylated,0%
same,%Inh,ABL1-phosphorylated,0%
same,%Inh,ABL2,3%
same,%Inh,ACVR1B,0%
same,%Inh,ACVR1,5%
COc1ccc(COc2cc(-n3cnc4ccccc43)sc2C(N)=O)cc1 [GSK1024304],%Inh,AAK1,29%
same,%Inh,ABL1-nonphosphorylated,0%
same,%Inh,ABL1-phosphorylated,0%
same,%Inh,ABL2,15%
same,%Inh,ACVR1B,0%
same,%Inh,ACVR1,0%
NS(=O)(=O)c1cccc(-c2ccc3ncc(N4CCOCC4)nc3c2)c1 [GSK1535721],Kd,YSK4,3400 nM
same,%Inh,AAK1,26%
same,%Inh,ABL1-nonphosphorylated,1%
same,%Inh,ABL1-phosphorylated,0%
same,%Inh,ABL2,0%
same,%Inh,ACVR1B,0%
same,%Inh,ACVR1,21%
Cc1cccc(-c2nc(-c3ccc(S(C)(=O)=O)cc3)sc2-c2ccncc2)c1,Kd,p38-alpha,540 nM
same,%Inh,AAK1,8%
same,%Inh,ABL1-nonphosphorylated,0%
same,%Inh,ABL1-phosphorylated,0%
same,%Inh,ABL2,29%
same,%Inh,ACVR1B,0%
same,%Inh,ACVR1,0%
Cc1nnc(-c2ccc3ncc(-c4ccc(S(C)=O)cc4)n3c2)o1 (stereo not shown),%Inh,AAK1,41%
same,%Inh,ABL1-nonphosphorylated,44%
same,%Inh,ABL1-phosphorylated,6%
same,%Inh,ABL2,7%
same,%Inh,ACVR1B,0%
same,%Inh,ACVR1,0%
NS(=O)(=O)CCc1cccc(Nc2nccc(-c3c(-c4cccc(NC(=O)c5c(F)cccc5F)c4)nn4ccccc34)n2)c1 [GSK336735],%Inh,AAK1,0%
same,%Inh,ABL1-nonphosphorylated,95.3%
same,%Inh,ABL1-phosphorylated,16%
same,%Inh,ABL2,78%
same,%Inh,ACVR1B,7%
same,%Inh,ACVR1,0%
O=c1cc(N2CCOCC2)nc2n(Cc3cccc4ccccc34)ccn12 [GSK2333389],%Inh,AAK1,0%
same,%Inh,ABL1-nonphosphorylated,0%
same,%Inh,ABL1-phosphorylated,0%
same,%Inh,ABL2,17%
same,%Inh,ACVR1B,0%
same,%Inh,ACVR1,0%
c1ccc(-c2cc(-c3c[nH]nc3-c3ccccn3)ccn2)cc1 [GW576604],%Inh,AAK1,23%
same,%Inh,ABL1-nonphosphorylated,0%
same,%Inh,ABL1-phosphorylated,0%
same,%Inh,ABL2,0%
same,%Inh,ACVR1B,37%
same,%Inh,ACVR1,0%
Cc1ccc(C(=O)NCC(N)=O)cc1-n1c(C)cc(OCc2ccc(F)cc2F)c(Br)c1=O,Kd,p38-alpha,0.23 nM
same,Kd,p38-beta,10 nM
same,%Inh,AAK1,0%
same,%Inh,ABL1-nonphosphorylated,57%
same,%Inh,ABL1-phosphorylated,33%
same,%Inh,ABL2,27%
same,%Inh,ACVR1B,11%
same,%Inh,ACVR1,11%
Cl.Nc1ncnc2occ(-c3ccc(NC(=O)Nc4cc(C(F)(F)F)ccc4F)cc3)c12 [SB-707548],%Inh,AAK1,0%
same,%Inh,ABL1-nonphosphorylated,99.1%
same,%Inh,ABL1-phosphorylated,50%
same,%Inh,ABL2,81%
same,%Inh,ACVR1B,0%
same,%Inh,ACVR1,1%
Fc1ccc(-c2ncn(CCCN3CCOCC3)c2-c2cccnc2)cc1 [SB-211743],%Inh,AAK1,0%
same,%Inh,ABL1-nonphosphorylated,30%
same,%Inh,ABL1-phosphorylated,34%
same,%Inh,ABL2,0%
same,%Inh,ACVR1B,0%
same,%Inh,ACVR1,2%
CNc1ncnc2[nH]ncc12 [SKF-18355],%Inh,AAK1,0%
same,%Inh,ABL1-nonphosphorylated,34%
same,%Inh,ABL1-phosphorylated,11%
same,%Inh,ABL2,0%
same,%Inh,ACVR1B,4%
same,%Inh,ACVR1,0%
CC(C)(C)n1cnc2c(N)ncnc21 [SKF-97359],%Inh,AAK1,0%
same,%Inh,ABL1-nonphosphorylated,37%
same,%Inh,ABL1-phosphorylated,0%
same,%Inh,ABL2,1%
same,%Inh,ACVR1B,0%
same,%Inh,ACVR1,0%
O=C(NCCNc1ccnc(Nc2ccc(F)cc2)n1)Nc1ccccc1F [GSK1379880],%Inh,AAK1,0%
same,%Inh,ABL1-nonphosphorylated,0%
same,%Inh,ABL1-phosphorylated,0%
same,%Inh,ABL2,24%
same,%Inh,ACVR1B,0%
same,%Inh,ACVR1,0%
O=C(NCCNc1ccnc(Nc2ccc(F)cc2)n1)c1cc2ccccc2s1 [GSK1379874],Kd,ZAK,> 10000 nM
same,%Inh,AAK1,0%
same,%Inh,ABL1-nonphosphorylated,0%
same,%Inh,ABL1-phosphorylated,0%
same,%Inh,ABL2,7%
same,%Inh,ACVR1B,0%
same,%Inh,ACVR1,9%
C[C@@H](Oc1cc(-n2cnc3ccc(NC(=O)NC(C)(C)C)cc32)sc1C(N)=O)c1ccccc1Cl [GSK346294],%Inh,AAK1,15%
same,%Inh,ABL1-nonphosphorylated,0%
same,%Inh,ABL1-phosphorylated,0%
same,%Inh,ABL2,9%
same,%Inh,ACVR1B,0%
same,%Inh,ACVR1,0%
Cl.Cl.Cl.Fc1ccc(-c2ncn(C3CCNCC3)c2-c2ccnc(Nc3ccccc3)n2)cc1 [SB-238039],%Inh,AAK1,0%
same,%Inh,ABL1-nonphosphorylated; 1 µM,0% and 63%
same,%Inh,ABL1-phosphorylated; 1 µM,31% and 12%
same,%Inh,ABL2; 1 µM,5% and 3%
same,%Inh,ACVR1B; 1 µM,58% and 31%
same,%Inh,ACVR1,16%
NS(=O)(=O)c1cccc(-c2ccc3nccc(-c4cccc(S(N)(=O)=O)c4)c3c2)c1 [GW867253],%Inh,AAK1,27%
same,%Inh,ABL1-nonphosphorylated,36%
same,%Inh,ABL1-phosphorylated,15%
same,%Inh,ABL2,0%
same,%Inh,ACVR1B,0%
same,%Inh,ACVR1,0%
NCCNS(=O)(=O)c1ccc(-c2ccnc3[nH]ccc23)cc1 [GSK977617],%Inh,AAK1; 1 µM,67% and 57%
same,%Inh,ABL1-nonphosphorylated,0%
same,%Inh,ABL1-phosphorylated; 1 µM,9% and 0%
same,%Inh,ABL2; 1 µM,22% and 1%
same,%Inh,ACVR1B; 1 µM,3% and 0%
same,%Inh,ACVR1,0%
O=C(Nc1n[nH]c2cc(-c3cccc(F)c3)ccc12)C1CC1 [SB-735464],Kd,YSK4,310 nM
same,%Inh,AAK1,26%
same,%Inh,ABL1-nonphosphorylated,64%
same,%Inh,ABL1-phosphorylated,43%
same,%Inh,ABL2,8%
same,%Inh,ACVR1B,10%
same,%Inh,ACVR1,36%
CC(=O)Nc1ccc(COc2ccc(Nc3ccnc4cc(-c5ccccn5)ccc34)cc2)cc1.Cl [GW440148],%Inh,AAK1,13%
same,%Inh,ABL1-nonphosphorylated,35%
same,%Inh,ABL1-phosphorylated,19%
same,%Inh,ABL2,11%
same,%Inh,ACVR1B,0%
same,%Inh,ACVR1,0%
CN1c2ccc(CNc3ccc(F)cc3)cc2-c2c(cnn2C)S1(=O)=O,%Inh,AAK1,0%
same,%Inh,ABL1-nonphosphorylated,21%
same,%Inh,ABL1-phosphorylated,0%
same,%Inh,ABL2,0%
same,%Inh,ACVR1B,0%
same,%Inh,ACVR1,0%
Cc1nnc(-c2ccc(C)c(-c3ccc(C(=O)Nc4ccc(NS(C)(=O)=O)cc4)cc3)c2)o1 [GW702865],Kd,p38-alpha,140 nM
same,%Inh,AAK1,0%
same,%Inh,ABL1-nonphosphorylated,0%
same,%Inh,ABL1-phosphorylated,0%
same,%Inh,ABL2,0%
same,%Inh,ACVR1B,0%
same,%Inh,ACVR1,0%
CC(C)Oc1ccc2c(-c3ccnc(Nc4ccc(N5CCN(C)CC5)cc4)n3)cnn2n1 [GW696155],%Inh,AAK1,90%
same,%Inh,ABL1-nonphosphorylated,39%
same,%Inh,ABL1-phosphorylated,53%
same,%Inh,ABL2,14%
same,%Inh,ACVR1B,0%
same,%Inh,ACVR1,69%

# — publication PMC5540273 (PLoS ONE, 2017)
